Measurements reported in PubChem BioAssay AID1918 (Vanderbilt High Throughput Screening Facility, 2009).
Screen size: about 130,000 compounds; about 2,500 (1.9%) were called active.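 The calls were made as follows: active = signal ratio slope over the read window, or its plate-corrected B-score, at least 3 SD from the plate mean, either direction; inactive = the rest.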 For the sample, actives were picked, then their nearest neighbours and some compounds at random.

These molecules were tested against ATP-sensitive inward rectifier potassium channel 1 (Homo sapiens) (UniProt P48048) (assay: Kir1.1 channel activity modulation, library screen – cell-based, thallium flux, MLSMR library, primary screen (AID 1918;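 also: B-score of the F/F0 ratio slope over 7 to 12 s after thallium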)). Settings: Tet-inducible ROMK, thallium flux fluorescence; at 10 µM; actives lie on both sides.
Chain of ATP-sensitive inward rectifier potassium channel 1 (Homo sapiens) (P48048 whole entry, looked up): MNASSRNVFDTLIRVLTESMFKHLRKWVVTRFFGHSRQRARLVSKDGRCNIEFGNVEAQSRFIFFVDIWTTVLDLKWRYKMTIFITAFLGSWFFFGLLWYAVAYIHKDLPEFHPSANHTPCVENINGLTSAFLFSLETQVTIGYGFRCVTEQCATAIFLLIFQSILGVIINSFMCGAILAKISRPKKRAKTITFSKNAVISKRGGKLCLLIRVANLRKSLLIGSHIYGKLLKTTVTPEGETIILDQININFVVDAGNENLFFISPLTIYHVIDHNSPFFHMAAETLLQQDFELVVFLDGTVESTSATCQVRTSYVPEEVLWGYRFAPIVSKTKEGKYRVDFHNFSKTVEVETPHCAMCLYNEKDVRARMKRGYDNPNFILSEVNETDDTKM
`Oc1c(C=Nc2cccc3nsnc23)ccc2ccccc12` was tested, and the B-score was -0.773 (inactive). In the case of `CCOc1ccc(Br)cc1S(=O)(=O)N1CCC(C(=O)O)CC1`, the B-score is reported as -0.0303 (inactive). With `C=CCc1ccc(OCC(O)CN2CCN(Cc3ccccc3)CC2)c(OC)c1` (stereo not given) the B-score was -1.83 (inactive). `Cc1cs/c(=N\N=C\c2ccc(O)cc2)n1Cc1ccco1` was tested, and the B-score was -2.07 (inactive). For `CC(NC(=O)c1ccc(N2CCNCC2)c([N+](=O)[O-])c1)C12CC3CC(CC(C3)C1)C2` (stereo not given), the B-score was -1.39 (inactive). In the case of `CCOC(=O)C1CCN(S(=O)(=O)c2cc(F)ccc2OC)CC1`, the B-score is reported as -0.346 (inactive). In the case of `CCn1cc(C(=O)Nc2cc(C)ccc2C)c(=O)c2ccc(C)nc21`, the B-score is reported as 0.0033 (inactive). With `COc1ccc(CC(NC(C)=O)C(=O)NC2CCN(C(=O)c3ccc(OC)c(OC)c3)CC2)cc1OC` (stereo not given) the B-score was -0.592 (inactive). For `O=C(Nc1nc2ccc([N+](=O)[O-])cc2s1)c1ccc(S(=O)(=O)N2CCCc3ccccc32)cc1`, the B-score was -2.44 (inactive). For `CCOC(=O)C(NC(C)=O)C(=O)Nc1ccc(OC)cc1` (stereo not given), the B-score was 2.1 (inactive). In the case of `Cc1cc(/C=N/NC(N)=O)c(C)n1C1CCCCC1`, the B-score is reported as 3.24 (active). `COc1cc(NC(=S)NCc2ccc(S(N)(=O)=O)cc2)cc(OC)c1` was tested, and the B-score was 2.23 (inactive). `O=C(NC(Nc1nc2ccc([N+](=O)[O-])cc2s1)(C(F)(F)F)C(F)(F)F)c1ccccc1` was tested, and the B-score was -4.53 (active). In the case of `Fc1ccc2[nH]c3c(N4CCSCC4)ncnc3c2c1`, the B-score is reported as -5.22 (active). In the case of `CCOC(=O)C1(CC2CCCCO2)CCN(Cc2nc(-c3cccs3)oc2C)CC1` (stereo not given), the B-score is reported as -0.7 (inactive). `CN1/C(=C\C(=O)c2cccnc2Cl)C(C)(C)c2ccccc21` was tested, and the B-score was 0.168 (inactive). `CC1(C)C=C2[C@H]3CC[C@@H]4[C@@]5(C)CCC(=O)C(C)(C)[C@@H]5CC[C@@]4(C)[C@]3(C)CC[C@@]2(C(=O)O)CC1` was tested, and the B-score was 3.78 (active). With `O=C(CCN1CCc2ccccc2C(O)(c2ccccc2)C1)c1ccc2c(c1)OCCO2` (stereo not given) the B-score was -3.53 (active). With `Cc1cc(C)c2[nH]c(=O)c(C(c3nnnn3Cc3ccc4c(c3)OCO4)N3CCCC3)cc2c1` (stereo not given) the B-score was -1.8 (inactive). `Cc1cc(C)c(C(N)=O)c(Cl)n1` was tested, and the B-score was 0.133 (inactive). For `Cc1ccc(-n2c(O)c(C=Nc3ccc(S(=O)(=O)Nc4ncccn4)cc3)c3ccccc3c2=O)cc1C`, the B-score was 0.113 (inactive). With `O=c1[nH]n2c(-c3ccccc3)nc(O)c2c2ccccc12` the B-score was 2.45 (inactive). With `CCSc1sc(CC)cc1C=O` the B-score was 4.04 (active). In the case of `CCOC(=O)Cc1csc(NC(NC(=O)OCC)(C(F)(F)F)C(F)(F)F)n1`, the B-score is reported as 1.5 (inactive). In the case of `CCOc1cc(/C=C(/C#N)c2ccc(Cl)cc2)cc(Cl)c1OCC(=O)O`, the B-score is reported as 1.07 (inactive). `Cc1cc(C)n(-c2nc(C(F)(F)F)nc3ccccc23)n1` was tested, and the B-score was -0.0244 (inactive). With `O=C(COC(=O)CC1CC2CCC1C2)NC(=O)NC1CCCC1` (stereo not given) the B-score was -0.0323 (inactive). With `CCOc1cc(/C=C(\C#N)c2nc(-c3cccs3)c(NC(C)=O)s2)ccc1O` the B-score was -2.6 (active). `COc1cc2c(cc1OC)C(C(C)C)=NC(C)(C)C2` was tested, and the B-score was -0.0102 (inactive). For `CC(C)OCCCNc1ncnc2c1[nH]c1ccc(F)cc12`, the B-score was -2.49 (inactive). For `COc1ccc(CC(=O)Nc2cc(S(=O)(=O)N3CCCCC3)ccc2N2CCN(C)CC2)cc1`, the B-score was 0.269 (inactive). For `COc1ccc2[nH]c(=O)c(CN(Cc3nnnn3CCc3ccccc3)CC3CCCO3)cc2c1` (stereo not given), the B-score was -1.17 (inactive). For `CCOC(=O)CSc1nc2c(sc(=S)n2CCc2ccccc2)c(=O)n1Cc1ccco1`, the B-score was 0.0111 (inactive). For `CCOc1ccc(N2CC(C(=O)NCCN3C(=O)S/C(=C\c4cccnc4)C3=O)CC2=O)cc1` (stereo not given), the B-score was 0.439 (inactive). With `CC1CCCN(S(=O)(=O)c2ccc(C(=O)Nc3nnc(-c4ccncc4)o3)cc2)C1` (stereo not given) the B-score was 0.153 (inactive). `CN(C)/C=C(/C(=O)c1ccccc1)S(=O)(=O)c1ccc(Cl)cc1` was tested, and the B-score was -0.0973 (inactive). In the case of `O=C(Cn1nc(CNc2ccc(Cl)cc2)[n+]2c1CCCCC2)c1ccc(Cl)cc1`, the B-score is reported as -3.24 (active). For `COC(=O)C1=CN(C)C=C(C(=O)OC)C1c1ccc(Cl)cc1Cl`, the B-score was 0.118 (inactive). In the case of `CCS(=O)(=O)c1ccc(C(=O)NC)c(Cl)c1Cl`, the B-score is reported as 0.613 (inactive). With `COc1cc2nc(CN(C)Cc3ccc(F)cc3)[nH]c(=O)c2cc1OC` the B-score was 0.927 (inactive). With `N/C(=N\OC(=O)CCc1ccccc1)c1cccnc1` the B-score was 0.92 (inactive). `O=C(O)c1ccc(NC(=O)c2cccs2)cc1` was tested, and the B-score was -0.729 (inactive). In the case of `COc1cccc(CN2CCNC(=O)C2CC(=O)N(C)CCc2ccccn2)c1` (stereo not given), the B-score is reported as 0.0523 (inactive). In the case of `CCN(CC(=O)NCc1cccs1)S(=O)(=O)c1ccc(NC(C)=O)cc1`, the B-score is reported as -0.12 (inactive). With `C=CCn1c(COc2ccc(F)cc2)nnc1SCC(=O)Nc1cccc(S(N)(=O)=O)c1` the B-score was 0.118 (inactive). For `CCN(C(=O)CSc1nc2ccccc2n1CC)C1CCS(=O)(=O)C1` (stereo not given), the B-score was -1.63 (inactive). `COc1ccc(CC2(CO)CCN(Cc3cnn(C)c3)CC2)cc1` was tested, and the B-score was 0.221 (inactive). In the case of `O=c1[nH]c(CSc2ccccc2)nc2c1oc1ccccc12`, the B-score is reported as 0.176 (inactive). `CCCCNC(=O)c1ccc(-n2c(=S)[nH]c3ccccc3c2=O)cc1` was tested, and the B-score was 0.371 (inactive). For `CCOC(=O)N1CCN(C(=O)c2ccccc2N(Cc2ccccc2)S(=O)(=O)c2ccc(OC)cc2)CC1`, the B-score was 2.44 (inactive). In the case of `COc1ccc(NC(=S)Nc2ccc(S(N)(=O)=O)cc2)c(C)c1`, the B-score is reported as 0.982 (inactive). For `CC(C)(C)CC(C)(C)NCC(O)COCCOc1ccc(Br)cc1` (stereo not given), the B-score was -3.09 (active). With `COc1ccc(CCNC(=O)CCCCn2c(=O)[nH]c3ccccc3c2=O)cc1OC` the B-score was 0.342 (inactive). With `CN(NC(=O)c1ccccc1F)c1nc(C(F)(F)F)nc2ccccc12` the B-score was 2.83 (active). In the case of `O=C(O)CC(SCC(=O)Nc1ccc(Br)cc1)C(=O)O` (stereo not given), the B-score is reported as -0.193 (inactive). `O=C(NC1CCCC1)C(c1ccccn1)N(C(=O)c1csnn1)C1CCCC1` (stereo not given) was tested, and the B-score was 0.761 (inactive). With `CCCN(Cc1cc2cccc(C)c2[nH]c1=O)S(C)(=O)=O` the B-score was -0.178 (inactive). For `CCN(CC)CC1(O)CCN(C(=O)c2ccc(Cl)c(Cl)c2)CC1`, the B-score was 0.898 (inactive). For `O=C(c1ccncc1)N1CCN(c2ccc3ccccc3n2)CC1`, the B-score was -0.138 (inactive). For `O=C(COC(=O)c1ccccc1F)Nc1cc(S(=O)(=O)N2CCOCC2)ccc1N1CCCC1`, the B-score was -0.699 (inactive). With `O=C(O)CCC(=O)Nc1nc2ccc([N+](=O)[O-])cc2s1` the B-score was 0.0361 (inactive). For `COCCNC(=O)/C(C#N)=C/c1cccc(OCc2ccccc2)c1`, the B-score was -2.75 (active). `C=CCNC(=O)COC(=O)CNC(=O)c1cc(Cl)cc([N+](=O)[O-])c1` was tested, and the B-score was 0.319 (inactive). `O=C(Nc1cccc(Cl)c1N1CCOCC1)c1ccc2c(c1)OCCO2` was tested, and the B-score was -0.937 (inactive). With `Cc1cc(C(=O)N/N=C\C(Br)=C\c2ccccc2)c(C)o1` the B-score was -0.321 (inactive). With `COC(=O)CNc1nc(Cl)nc(N2CCC(C)CC2)n1` the B-score was -0.416 (inactive). With `COc1cc2c(cc1OC)CN(C(=O)c1cc(=O)c3ccccc3o1)CC2` the B-score was 2.64 (inactive). With `O=C(N/C(=C\c1ccc(F)cc1)C(=O)N1CCCCCC1)c1ccccc1` the B-score was 0.658 (inactive). For `CCc1nnc(NC(=O)Cc2cccs2)s1`, the B-score was 0.627 (inactive). `O=C(NCc1ccc2c(c1)OCO2)c1ccc2c(c1)C(=O)N(CC1CCCO1)C2=O` (stereo not given) was tested, and the B-score was 0.455 (inactive). For `COCCNC(=O)c1ccc(-n2c(SCc3cccnc3)nc3ccccc3c2=O)cc1`, the B-score was -0.255 (inactive). For `CCOc1ccc(-n2cnnn2)cc1S(=O)(=O)N1CCC(C)CC1C` (stereo not given), the B-score was -3.15 (active). In the case of `COc1ccccc1-n1c(C)nc2cc(C(=O)NCc3ccc4c(c3)OCO4)ccc21`, the B-score is reported as 2.52 (active). With `CCC(C)(C)NC(=O)C(c1ccccn1)N(C(=O)c1csnn1)c1ccccc1` (stereo not given) the B-score was 0.633 (inactive). `COc1ccccc1Cn1c(C)nnc1-c1cnn(C)c1N` was tested, and the B-score was 0.26 (inactive). For `Cc1ccc(S(=O)(=O)Nc2nc(N)n(-c3ccccc3)n2)cc1`, the B-score was 0.00772 (inactive). `CN(C)c1ccc(/C=C/C(=O)c2ccc(C(C)(C)C)cc2)cc1[N+](=O)[O-]` was tested, and the B-score was -0.617 (inactive). For `CCCCCOC(=O)c1ccc(N2C(=O)C3C4C=CC(C4)C3C2=O)cc1` (stereo not given), the B-score was -0.208 (inactive). `COc1ccc(C2C(C(C)=O)=C(O)C(=O)N2c2nccs2)cc1` (stereo not given) was tested, and the B-score was 0.28 (inactive). With `Cc1cccc2cc(CN(Cc3nnnn3Cc3ccccc3)C3CCCC3)c(=O)[nH]c12` the B-score was -4.07 (active). For `CCCOc1ccc(C(=O)NCCc2ccccc2)cc1`, the B-score was 0.056 (inactive). In the case of `O=C(/C=C/c1ccc(Cl)c([N+](=O)[O-])c1)c1cccnc1`, the B-score is reported as -6.38 (active). In the case of `Cc1cccn2c(=O)c3cc(C#N)c(=O)n(CCCN4CCOCC4)c3nc12`, the B-score is reported as 0.896 (inactive). For `CN(C)CC(O)COc1ccc(C(C)(C)c2ccc(OCC(O)CN(C)C)cc2)cc1` (stereo not given), the B-score was -0.0221 (inactive). For `CCC1(C)Cc2c(sc3[nH]c(=S)n(Cc4ccccc4)c(=O)c23)CO1` (stereo not given), the B-score was 5.27 (active). In the case of `Cc1ccnc(SCC(N)=O)n1`, the B-score is reported as 0.191 (inactive). For `C/C(=N\NC(=O)CSc1nc2ccccc2c(=O)n1-c1ccccc1C)c1cccs1`, the B-score was 0.111 (inactive). `CSc1nc2nc3c(c(=O)n2[nH]1)CCC3` was tested, and the B-score was 1.45 (active). With `Cc1ccnc(NC(=O)CCC(=O)N(CC(=O)NCc2ccccc2)Cc2ccco2)c1` the B-score was -0.274 (inactive). For `COc1ccccc1NC(=O)C[n+]1ccccc1`, the B-score was -0.558 (inactive). In the case of `CCNC(=O)CC1C(=O)N(c2ccc(OC)cc2)C(=S)N1CCc1ccncc1` (stereo not given), the B-score is reported as 0.277 (inactive). With `CCOC(=O)C1CCCN(C(=O)COc2ccc(N(C)S(=O)(=O)c3ccc(C)cc3)cc2)C1` (stereo not given) the B-score was 0.882 (inactive). For `COc1ccccc1/C=C/CN1CCC(CO)(Cc2ccccc2)CC1`, the B-score was -2.4 (active). With `Cc1ccc(S(=O)(=O)NCC(=O)N2CCN(c3ccccn3)CC2)cc1` the B-score was 0.248 (inactive). For `CCOC(=O)C1=C(CSc2nccn2C)NC(=O)NC1c1ccc(OC)cc1` (stereo not given), the B-score was 0.553 (inactive).
